For four compounds, z-score and composite z-score results are on record in PubChem BioAssay.

Test [1] can be described thus: optical density shifts of acrAB sulA E. coli – strain DRC41, OD650, 48 h, E. coli filamentation inducer project, primary screen (AID 1152).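 Note: E. coli MC1000 strain DRC41 lacking acrAB efflux pump and sulA.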 To be noted: higher = more signal, called active from +8 up or from −8 down.
Test [2] is described as follows: probe aLefty1 binding on compound microarray – biochemical, small-molecule microarray, 635/667 nm fluorescence, primary screen (AID 1153).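 Note: score merges spot fluorescence with signal-to-noise ratio from the scanned slide images.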 To be noted: higher = more signal.
A short description of test [3]: plasmodial surface anion channel blockers, osmotic lysis – cell-based, P. falciparum Indochina, OD700, 1 h, primary screen (AID 1154). To be noted: P. falciparum Indochina infected RBC osmotic lysis, higher = more signal, called active from +8 up or from −8 down.
The nature of test [4]: plasmodial surface anion channel blockers, osmotic lysis – cell-based, P. falciparum Indochina, OD700, 2 h, primary screen (AID 1155).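 Note: lysis reports solute entry through the parasite surface anion channel PSAC.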 To be noted: P. falciparum Indochina infected erythrocytes, higher = more signal, called active from +8 up or from −8 down.
Test [5] is described as follows: changes in parasitized red cell lysis, either direction – P. falciparum Indochina, OD700, 3 h, PSAC antagonist project, primary screen (AID 1156). Conditions: P. falciparum-infected erythrocytes, osmotic lysis, higher = more signal, called active from +8 up or from −8 down.
A short description of test [6]: plasmodial surface anion channel blockers, osmotic lysis – cell-based, P. falciparum Indochina, OD700, 18 h, primary screen (AID 1157). To be noted: P. falciparum Indochina infected erythrocytes, osmotic lysis OD700, 18 h; higher = more signal, called active from +8 up or from −8 down.
The nature of test [7]: S6 kinase pathway phospho-S6 level changes – cell-based, A549, cytoblot, luminescence, serum-stimulated, primary screen (AID 1158).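 Note: serum-stimulated A549 lung adenocarcinoma cells; signal is phosphorylated S6 detected by cytoblot immunostaining with HRP secondary.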 Conditions: 5 h, higher = more signal.
Test [8] deals with NADPH oxidase 2 (Homo sapiens) (UniProt P04839). Description: compounds shifting NOX2 Amplex Red fluorescence – cell-based, HEK293-NOX2, PMA-stimulated, NOX inhibitor project, primary screen (AID 1159). Note: test concentration not given here. Conditions: 45 min, higher = more signal, called active from +8 up or from −8 down.
Chain of NADPH oxidase 2 (Homo sapiens) (P04839 whole entry, looked up): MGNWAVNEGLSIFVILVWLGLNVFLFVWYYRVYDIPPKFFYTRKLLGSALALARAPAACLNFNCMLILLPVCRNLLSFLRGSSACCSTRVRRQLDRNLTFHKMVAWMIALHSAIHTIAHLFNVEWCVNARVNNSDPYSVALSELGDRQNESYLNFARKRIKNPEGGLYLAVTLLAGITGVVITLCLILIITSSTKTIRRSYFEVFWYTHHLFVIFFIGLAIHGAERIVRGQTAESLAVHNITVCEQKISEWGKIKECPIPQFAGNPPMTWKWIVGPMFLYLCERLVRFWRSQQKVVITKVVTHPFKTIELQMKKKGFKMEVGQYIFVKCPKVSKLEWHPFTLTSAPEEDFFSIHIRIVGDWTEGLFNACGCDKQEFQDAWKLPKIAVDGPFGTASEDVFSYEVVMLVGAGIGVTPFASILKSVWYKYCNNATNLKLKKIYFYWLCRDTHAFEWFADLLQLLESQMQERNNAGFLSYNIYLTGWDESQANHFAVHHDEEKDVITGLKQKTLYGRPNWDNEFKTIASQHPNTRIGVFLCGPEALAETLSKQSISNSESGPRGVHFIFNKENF
In test [9] the target is NADPH oxidase 4 (Homo sapiens) (UniProt Q9NPH5). Nature of the test: compounds shifting NOX4 Amplex Red fluorescence – cell-based, HEK293-NOX4, tetracycline-induced, NOX inhibitor project, primary screen (AID 1160). Conditions: HEK293-NOX4, Amplex Red H2O2 fluorescence, 45 min; higher = more signal, called active from +8 up or from −8 down.
Chain of NADPH oxidase 4 (Homo sapiens) (Q9NPH5 whole entry, looked up): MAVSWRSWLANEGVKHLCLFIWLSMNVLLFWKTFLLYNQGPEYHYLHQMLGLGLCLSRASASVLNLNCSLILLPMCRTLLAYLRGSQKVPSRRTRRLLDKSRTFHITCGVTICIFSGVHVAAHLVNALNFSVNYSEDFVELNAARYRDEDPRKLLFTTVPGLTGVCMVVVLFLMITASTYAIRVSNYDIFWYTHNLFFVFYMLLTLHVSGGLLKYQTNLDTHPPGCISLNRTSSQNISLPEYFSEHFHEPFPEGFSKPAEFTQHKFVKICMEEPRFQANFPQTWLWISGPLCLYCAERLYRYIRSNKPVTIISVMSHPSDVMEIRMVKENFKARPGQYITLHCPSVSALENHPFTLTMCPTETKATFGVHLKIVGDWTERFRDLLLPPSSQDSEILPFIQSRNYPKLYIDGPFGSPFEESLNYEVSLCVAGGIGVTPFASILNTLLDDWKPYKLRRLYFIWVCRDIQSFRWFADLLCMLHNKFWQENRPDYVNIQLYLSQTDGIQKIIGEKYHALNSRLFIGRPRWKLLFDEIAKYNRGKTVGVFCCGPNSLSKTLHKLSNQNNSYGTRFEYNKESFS
The target in test [10] is NADPH oxidase 5 (Homo sapiens) (UniProt Q96PH1). Nature of the test: compounds shifting NOX5 Amplex Red fluorescence – cell-based, HEK293-NOX5, NOX inhibitor project, primary screen (AID 1161). Conditions: HEK293-NOX5, ionomycin, 45 min, higher = more signal.
Chain of NADPH oxidase 5 (Homo sapiens) (Q96PH1 whole entry, looked up): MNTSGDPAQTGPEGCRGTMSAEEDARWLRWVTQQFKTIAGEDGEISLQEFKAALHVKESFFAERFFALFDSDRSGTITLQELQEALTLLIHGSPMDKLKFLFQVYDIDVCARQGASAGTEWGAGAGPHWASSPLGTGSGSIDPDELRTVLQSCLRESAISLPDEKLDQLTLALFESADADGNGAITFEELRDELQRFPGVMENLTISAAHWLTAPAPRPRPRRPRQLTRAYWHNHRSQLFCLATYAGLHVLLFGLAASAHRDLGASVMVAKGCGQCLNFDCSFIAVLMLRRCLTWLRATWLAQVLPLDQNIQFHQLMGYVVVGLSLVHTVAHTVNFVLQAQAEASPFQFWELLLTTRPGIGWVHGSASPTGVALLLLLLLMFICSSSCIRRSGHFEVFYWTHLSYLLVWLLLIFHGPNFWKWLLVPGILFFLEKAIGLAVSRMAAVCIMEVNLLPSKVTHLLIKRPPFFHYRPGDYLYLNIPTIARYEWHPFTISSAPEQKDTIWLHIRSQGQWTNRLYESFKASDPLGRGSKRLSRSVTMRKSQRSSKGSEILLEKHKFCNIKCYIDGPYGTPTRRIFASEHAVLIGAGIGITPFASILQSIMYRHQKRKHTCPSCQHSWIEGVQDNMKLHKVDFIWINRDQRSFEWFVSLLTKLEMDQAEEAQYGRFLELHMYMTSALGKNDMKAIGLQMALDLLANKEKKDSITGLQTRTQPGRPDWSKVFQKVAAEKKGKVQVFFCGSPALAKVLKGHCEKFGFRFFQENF
Test [11] in a line: compound effects on lung adenocarcinoma cell viability – A549, calcein-AM fluorescence, 48 h, basal, profiling panel (AID 1162). Note: test concentration not given here. Conditions: higher = more signal.
Test [12] in a line: compound effects on differentiated 3T3-L1 adipocyte viability – cell-based, 3T3-L1 adipocytes, calcein-AM fluorescence, 48 h, basal, profiling panel (AID 1163). Note: test concentration not given here. Conditions: 3T3-L1 adipocytes viability, higher = more signal.
Test [13] is described as follows: compound effects on hepatocellular carcinoma cell viability – HepG2, calcein-AM fluorescence, 48 h, basal, profiling panel (AID 1164). Note: test concentration not given here. To be noted: higher = more signal.
Test [14] is described as follows: compound effects on multiple myeloma cell viability – MM1S, calcein-AM fluorescence, 48 h, basal, profiling panel (AID 1165). Note: test concentration not given here. Conditions: higher = more signal.
Test [15] in a line: calcein-AM signal in unstimulated myeloma cells – cell-based, calcein-AM fluorescence, 48 h, PK04 Diversity Set, profiling panel (AID 1166).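 Note: cells grown under basal conditions without added stimulus; test concentration not given here.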 Conditions: RPMI8226 myeloma viability, higher = more signal.
Test [16] can be described thus: JC-1 mitochondrial signal, unstimulated HepG2 cells – cell-based, JC-1 fluorescence, 24 h, 100 nL compound, profiling panel (AID 1167). Note: test concentration not given here. To be noted: HepG2 mitochondrial potential, higher = more signal.
Test [17] can be described thus: JC-1 mitochondrial signal, unstimulated adipocytes – cell-based, JC-1 fluorescence, 3T3-L1 adipocytes, 24 h, 100 nL compound, profiling panel (AID 1168). Note: test concentration not given here. Conditions: JC-1 mitochondrial fluorescence, higher = more signal, called active from +8 up or from −8 down.
A short description of test [18]: JC-1 mitochondrial signal, unstimulated myeloma cells – cell-based, JC-1 fluorescence, RPMI8226, 24 h, 100 nL compound, profiling panel (AID 1169). Note: test concentration not given here. Conditions: JC-1 mitochondrial potential fluorescence, higher = more signal.
Test [19] in a line: JC-1 mitochondrial signal, unstimulated MM1S myeloma – cell-based, JC-1 fluorescence, 24 h, 100 nL compound, profiling panel (AID 1170). Note: test concentration not given here. Conditions: MM1S mitochondrial potential, higher = more signal.
A short description of test [20]: resazurin metabolic signal in A549 cells – cell-based, resazurin fluorescence, 24 h, PK04 Diversity Set, profiling panel (AID 1171). Note: test concentration not given here. To be noted: A549 viability, higher = more signal, called active from +8 up or from −8 down.

The source made the active and inactive calls.

For `C#CCN(C/C=C/c1ccccc1)[C@H](CO[Si](C)(C)C(C)(C)C)c1ccccc1`, the z-score in test [1] was -0.78 (inactive); in test [3], 0.829 (inactive); in [4], 0.984 (inactive); in test [5], 1.05 (inactive); in test [6] it was -0.161 (inactive); in test [7], -0.0623. The z-score in [8] was 1.64 (inactive); in test [9], 0.447 (inactive); in test [10], -0.419; in test [11], -0.909; in [12] it was -0.0156; in test [13], -0.676. The z-score in test [14] is -0.848; in [15], -2.58; in test [16] it was -2.55; in [17], 0.155 (inactive); in test [18], -0.352; in [19] it was 0.653. Also, the z-score in [20] was 0.403 (inactive). For the same compound, the composite z-score in test [2] was -0.346.

For the compound `CN(C)CCCNC(=O)[C@@]1(Cc2ccccc2I)c2ccccc2C(=O)N(Cc2ccccc2)[C@H]1c1ccc(CO)cc1`, the z-score was -0.206 (inactive) in [1]; 1.88 (inactive) in test [3]; 0.614 (inactive) in test [4]; -1.26 (inactive) in [5]; 0.452 (inactive) in test [6]; -0.5 in test [7]. The z-score is -8.23 (active) in [8]; -3.08 (inactive) in test [9]; -1.71 in test [10]; -2.02 in test [11]; -0.826 in test [12]; -3.4 in test [13]. The z-score in [14] was -3.73; in test [15], -3.31; in test [16], 0.601; in test [17], -0.354 (inactive); in test [18], -0.681; in [19] it was -1.54. In [20], the z-score was -3.32 (inactive). Further, in test [2], the composite z-score is -0.729.

For the compound `CCCC[C@@H]1C[C@H]1[C@@H](NC(=O)Cc1ccccc1)c1ccc(Cl)cc1`, the z-score is -1.71 (inactive) in [1]; 1.15 (inactive) in test [3]; 1.03 (inactive) in test [4]; 2.18 (inactive) in test [5]; 1.53 (inactive) in [6]; -1.06 in [7]. Moreover, the z-score was -0.795 (inactive) in test [8]; -0.195 (inactive) in test [9]; 1.88 in [10]; -1.07 in test [11]; -0.669 in test [12]; -1.9 in test [13]. The z-score in test [14] is -3.46; in test [15], -4.66; in test [16], -4.92; in test [17], -1.27 (inactive); in [18], -0.906; in test [19], -2.89. The z-score in [20] is 3.48 (inactive). In [2], this compound showed a composite z-score of 0.509.

Turning to `COc1cccc(OC)c1C(=O)O[C@H]1[C@@H]2OC(=O)[C@H](Cc3cccc(Br)c3)C/C=C/C[C@@H](Cc3cccc(Br)c3)C(=O)O[C@H]2[C@@H](OC)O[C@@H]1CO`, the z-score was -0.899 (inactive) in test [1]; 3.18 (inactive) in test [3]; -0.0392 (inactive) in test [4]; -1.53 (inactive) in test [5]; 0.581 (inactive) in test [6]; 0.0487 in test [7]. Moreover, the z-score in test [8] was -0.443 (inactive); in test [9], -0.0533 (inactive); in test [10] it was 0.955; in test [11], -0.144; in test [12], 0.0726; in test [13] it was -0.215. Besides, the z-score in test [14] was -2.6; in test [15] it was -3.88; in [16], -3.42; in test [17], -0.819 (inactive); in test [18], -0.735; in test [19], -0.211. Further, the z-score in test [20] was -0.952 (inactive). For the same compound, in [2], the composite z-score is -0.0559.
